# Experimental data taken from the supplement of paper PMC3334620.
# The full ranking holds about 33,000 sequences; the median of “E-score (-0.5 to 0.5)” is about -0.013, and the highest 2% start at about 0.3. The list comes from a sample in which the highest values are over-represented; it also holds similar and randomly drawn sequences.
# Target: T1, Msn1 (UniProt P22148)
# T1 sequence: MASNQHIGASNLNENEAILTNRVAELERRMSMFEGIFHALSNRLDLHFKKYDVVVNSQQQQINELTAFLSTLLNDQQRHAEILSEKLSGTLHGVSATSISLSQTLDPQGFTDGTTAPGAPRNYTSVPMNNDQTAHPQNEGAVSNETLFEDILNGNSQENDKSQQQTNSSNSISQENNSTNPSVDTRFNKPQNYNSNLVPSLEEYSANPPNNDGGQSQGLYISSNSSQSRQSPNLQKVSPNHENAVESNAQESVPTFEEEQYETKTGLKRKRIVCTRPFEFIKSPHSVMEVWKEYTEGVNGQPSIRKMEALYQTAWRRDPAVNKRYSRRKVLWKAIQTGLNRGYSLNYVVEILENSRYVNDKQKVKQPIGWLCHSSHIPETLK
# Test: PBM E-score (8-mer binding enrichment) (E-score (-0.5 to 0.5)); higher = stronger / more preferred TF binding
# Conditions: protein concentration: 200 nM; construct: GST-full length
# Summary of the method: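 Each ungapped eight-base word and its reverse complement, pooled, received an E-score from the Universal PBM Analysis Suite. Underlying scans, normalised with masliner, recorded fluorescent anti-GST bound to GST-tagged yeast transcription factors. These were applied at about 100-200 nM to universal all-10-mer Agilent arrays double-stranded by primer extension.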
row,Sequence,PBM E-score
1,GCGACATA,0.299
2,GACCATTA,0.0825
3,ACGACACG,0.206
4,TCGGGAAA,0.176
5,ATATTGCC,0.0437
6,ATACATAA,0.21
7,CGTCATAA,0.122
8,ACAGACAT,0.399
9,AGAGACCT,-0.012
10,AGACTTGC,-0.136
11,TCAGTACA,0.319
12,GTCCTAGA,0.342
13,GTCGGACA,0.427
14,CTCCGAGA,0.152
15,CAAGCGCA,0.185
16,GCGCCTAA,0.129
17,ATGGGATG,-0.177
18,CAGAAATA,0.0248
19,CAATGTGC,-0.121
20,GTGATTGA,0.128
21,AAAAATGT,0.335
22,CGTGTCGA,0.0442
23,GCATATTA,0.0109
24,TATGGACA,0.476
25,GATTTTCA,0.209

row,Sequence,PBM E-score
1,ACTGTCTA,0.022
2,ATGGACAA,0.485
3,TAGACGAA,0.0138
4,GACCCGAC,-0.0784
5,ACAAACAC,0.337
6,AGATTTAT,0.0411
7,ACGAGCTC,-0.0205
8,CCGTTGAA,0.00808
9,ACATGTAT,0.312
10,TCGTACAA,0.294
11,ATTAAAAC,0.156
12,CCATGTAC,0.216
13,CAAGATCC,0.0979
14,AATGGACG,0.185
15,AGATCTGC,0.0313
16,CCCTTGTC,0.204
17,AAACGAGC,-0.0279
18,TACCCGCA,-0.0605
19,ATAAAATA,0.183
20,TATGTCAA,0.31
21,GCTTGTCC,0.454
22,AATTGGAC,0.342
23,GCTTGTAC,0.267
24,ATATGGAG,0.12
25,AGTGCTCA,-0.229

row,Sequence,PBM E-score
1,AAGGACAT,0.49
2,TTCGACAA,0.191
3,TCAGTTCA,-0.039
4,CCTGTCTC,-0.0622
5,TAAGACCA,-0.13
6,TACATAAA,0.15
7,AAATTAAT,0.199
8,ACAGCTCG,-0.137
9,ACGACAAT,0.24
10,GTGTCACA,0.261
11,ACTATGTC,0.292
12,ATCCATTA,0.0133
13,AAATGTCT,0.486
14,GACGTCCA,0.207
15,AATTGTGC,0.0159
16,AGTACTTG,0.147
17,GTGTCCAA,0.389
18,ACGTTCAG,-0.0415
19,CACATGTA,0.121
20,ACAGGACT,-0.0485
21,TCCTGAGA,0.0942
22,ACGCAAGA,0.0419
23,AGAGACAC,0.177
24,ACAAATGA,0.317
25,CTACATTA,0.00564

row,Sequence,PBM E-score
1,GAGCTCGC,-0.0509
2,ACGAGCGT,-0.173
3,AGTTCGCC,0.00171
4,AACTTGGC,-0.0461
5,CTGAACTC,-0.0622
6,AGTGTCTA,0.188
7,ACAAAGGT,0.218
8,TCTAAAGA,0.205
9,ATGGACCA,0.114
10,GACATAAC,0.396
11,AAACAAAT,0.199
12,AAGTGATA,-0.052
13,GACGGCTC,-0.211
14,ACTGGGCC,-0.0731
15,CCGCTTCC,-0.183
16,CCAAAGTA,-0.0844
17,CCCGACAG,0.052
18,CGCTACCG,0.00385
19,ATAGGACG,0.242
20,GGGACACA,0.449
21,AGTCAGGC,0.0431
22,GACAGAAA,0.291
23,AGAGGACT,-0.21
24,TCGACAGA,-0.101
25,ATTCGGAA,0.167

row,Sequence,PBM E-score
1,CTTAGGAC,0.269
2,CCTTGTCG,0.0372
3,AGAGGTAG,-0.163
4,CTACAAAA,0.0933
5,AGTACAAA,0.44
6,ACTGAAGC,-0.0558
7,AGACAAAG,0.364
8,AAAGATCC,-0.12
9,ACGTCCGA,-0.00037
10,CGAGGACA,0.453
11,GCGCTAGA,-0.116
12,ACAATGGG,0.196
13,AGGGTAAC,-0.177
14,CGGGGACA,0.396
15,GCAAACCC,-0.225
16,CATTGCAC,0.0641
17,CAGGACAG,0.259
18,CTCCGGAA,0.0926
19,CATATGCC,0.00819
20,AAACATTG,-0.00791
21,ATCATGTC,0.278
22,ATGTCCTC,0.481
23,AAATTGTA,0.222
24,ATCTTTGG,-0.0763
25,CAGAAGTA,0.104

row,Sequence,PBM E-score
1,CTTCCACC,-0.298
2,AGACACAT,0.197
3,CGTTTGAC,0.12
4,CATAAAGC,-0.057
5,AACGTCAG,-0.248
6,GACATAGC,0.295
7,CTGAGAGA,-0.0585
8,CTGCCCTC,-0.329
9,GAGACACA,0.272
10,ATCGCCTC,-0.0571
11,ACGAATCG,0.0506
12,CAAACGAG,0.099
13,AACCTCGT,-0.0168
14,ATAGCGGG,-0.192
15,AGCGCATA,0.034
16,GTAAGGAC,0.268
17,CCGCTCAC,-0.22
18,ACGATCCC,-0.232
19,GGGTCCAA,-0.104
20,TGTCCAAA,0.473
21,CCACCACA,-0.214
22,ATGCTCCC,-0.341
23,AGAATGTG,-0.172
24,GACAAAAC,0.451
25,AACTTGAT,0.321

row,Sequence,PBM E-score
1,TCGGGAGA,0.014
2,TACATTAA,0.277
3,GCGTGTCC,0.431
4,CAGTACAA,0.262
5,CACCCAAC,-0.201
6,CACTTCCA,-0.0388
7,AACGGATA,0.18
8,CGTCCACA,0.188
9,ATTGTCAC,0.297
10,CCCTTCGG,-0.0863
11,AGCCTACA,-0.135
12,AGCCCTCG,-0.123
13,ACTGCGGG,-0.124
14,GACGGACA,0.386
15,TCTGGACA,0.381
16,AGTGGGAC,0.118
17,ATCAGGAC,0.307
18,TGTATCAA,0.325
19,ACCTGTCT,0.0544
20,ATCCTACA,-0.189
21,ACCTTCCA,-0.119
22,GGTACATA,0.341
